In PubChem BioAssay one finds outcome and AC50 data, which are given here for 39 compounds.

Results filed as inconclusive are left out. Active and inactive are the calls of the source. The limit is not given here; nearly all actives have AC50 up to about 26 µM.

This test can be described thus: viability loss in pontine glioma line – cell-based, SU-DIPG-XVII, MIPE5.0, CellTiter-Glo, qHTS, dose response (AID 1347060).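 As to AC50: cells exposed to compound for 48 hours before viability readout.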 The conditions noted are these: CellTiter-Glo ATP luminescence. Background: Cellular ATP, detected with luciferase, serves as a proxy for viable cell number.
In the case of `CCN1C[C@]2(OC(=O)c3ccccc3NC(C)=O)CC[C@H](OC)[C@@]34[C@@H]2C[C@@H]([C@@H]13)[C@@]1(O)C[C@H](OC)[C@H]2C[C@@H]4[C@]1(O)[C@H]2OC`, the compound was classed as inactive.
One may read the AC50 as the concentration at which the activity in the assay is half-maximal. On to `C[C@@H]1O[C@@H](O[C@@H]2C=C3CC[C@@H]4[C@H](CC[C@]5(C)[C@@H](c6ccc(=O)oc6)CC[C@]45O)[C@@]3(C)CC2)[C@H](O)[C@H](O)[C@H]1O`, for which the AC50 was 0.0148 µM (active).
The same measure, in the same setting: as for `CCOc1ccccc1-n1c(C(C)N2CCN(C(=O)COc3ccc(Cl)cc3)CC2)nc2ccccc2c1=O` (centres undefined), the figure is 16.6 µM (active).
Consider `NC(=O)[C@@H](CC1CC1)[C@@H](CCC(F)(F)F)C(=O)N[C@H]1N=C(c2ccccc2)c2cccc(F)c2NC1=O`, for which the result was inactive.
Consider `CN[C@@H]1C[C@H]2O[C@@](C)([C@@H]1OC)n1c3ccccc3c3c4c(c5c6ccccc6n2c5c31)C(=O)NC4`, for which the AC50 was 0.118 µM (active).
Still for that read-out and setting: the result for `C[C@]12CC[C@H]3[C@@H](CC[C@@]45O[C@@H]4C(O)=C(C#N)C[C@]35C)[C@@H]1CC[C@@H]2O` reads 29.5 µM (active).
For `c1ccc2c(CN3CCNCC3)cccc2c1`, the result was inactive.
Same read-out and setting: the result for `Cn1c(/C=C/CO)c(CO)c2c1C(=O)C=C(N1CC1)C2=O` reads “inactive”; that for `CC1=C2C[C@H]3[C@@H](CC=C4C[C@@H](O)CC[C@@]43C)[C@@H]2CC[C@]12O[C@@H]1C[C@H](C)CN[C@H]1[C@H]2C`, “inactive”.
Regarding `O=c1[nH]c2ccc(Cl)cc2c(N[C@@H]2CN3CCC2CC3)c1-c1nc2ccccc2[nH]1`, the AC50 is 2.63 µM (active).
Turning to `O=C(Nc1ccncc1)C(=O)c1cn(Cc2ccc(Cl)cc2)c2ccccc12`, the AC50 is 0.295 µM (active).
For the compound `CN1[C@@H]2CC(O)C[C@H]1[C@@H]1O[C@@H]12` (some centres undefined), the compound was called inactive.
With `Cc1[nH]ncc1-c1cc2nc([C@@H]3CC4CCN3CC4)[nH]c(=O)c2s1`, the concentration at half-maximal activity (AC50) is 18.6 µM (active).
On to `O=C(O)CNC(=O)C1C(=O)N(C2CCCCC2)C(=O)N(C2CCCCC2)C1=O`, for which the AC50 is 20.9 µM (active).
Same read-out and setting: the result for `COc1cc2c(cc1F)C(c1ccccc1Cl)=Nc1c(n[nH]c1C)N2` reads 5.25 µM (active); that for `O=C(NCCCNc1nc(Nc2ccc(N3CCOCC3)cc2)ncc1C1CC1)C1CCC1`, 20.9 µM (active).
On to `C[C@]12Cc3cn[nH]c3C[C@@H]1CC[C@@H]1[C@@H]2CC[C@@]2(C)[C@H]1CC[C@]2(C)O`, for which the result was inactive.
On the same count and under the same terms, as for `CN1C(=O)[C@@H](NC(=O)[C@H](CCC(F)(F)F)[C@H](CCC(F)(F)F)C(N)=O)N=C(c2ccccc2)c2ccccc21`, the entry is “inactive”.
As for `CC[C@H]1/C=C\C=C/C[C@@H](C)[C@H](O)[C@@](C)(O)C(=O)[C@@H](C)[C@H](O)[C@@H](C)C(=O)[C@@H](C)[C@H](O)[C@@H](C)/C=C/C(=O)O[C@@H]2[C@H](C)[C@H](CC1)O[C@]1(CC[C@H](C)[C@H](C[C@@H](C)O)O1)[C@H]2C`, the AC50 was 10.5 µM (active).
Consider `Cc1ncc(OC[C@@]2(c3cccc(F)c3)C[C@H]2C(=O)Nc2ccc(F)cn2)c(C)n1`, for which the compound was called inactive.
Turning to `COc1cc(C)[nH]c(=O)c1CNC(=O)c1c(C)n([C@H](C)C2CCOCC2)c2ccccc12`, the call was inactive.
For `CC1(C)CC[C@]2(NC(=O)C(C)(F)F)CC[C@]3(C)[C@H](C(=O)C=C4[C@@]5(C)C=C(C#N)C(=O)C(C)(C)[C@@H]5CC[C@]43C)[C@@H]2C1`, the half-maximal activity concentration (AC50) was 7.42 µM (active).
Still for that read-out and setting: as for `CC(=O)OC[C@H]1O[C@@H]([S-])[C@H](OC(C)=O)[C@@H](OC(C)=O)[C@@H]1OC(C)=O.CC[PH+](CC)CC.[Au]`, the figure is 1.05 µM (active).
Take `COc1cc(C)[nH]c(=O)c1CNC(=O)c1c(C)n([C@H](C)C2CCN(CC(F)(F)F)CC2)c2ccccc12`: the result was inactive.
In the case of `C/C1=C/C[C@@H](/C(C)=C/c2csc(C)n2)OC(=O)C[C@H](O)C(C)(C)C(=O)[C@H](C)[C@@H](O)[C@@H](C)CCC1`, the AC50 was 0.00296 µM (active).
On to `O=S(=O)(F)Cc1ccccc1`, for which the compound was called inactive.
As for `C[C@@H]1CC[C@@]2(OC1)O[C@H]1C[C@H]3[C@@H]4CC=C5C[C@@H](O[C@@H]6O[C@H](CO)[C@@H](O[C@@H]7O[C@@H](C)[C@H](O)[C@@H](O)[C@H]7O)[C@H](O)[C@H]6O[C@@H]6O[C@@H](C)[C@H](O)[C@@H](O)[C@H]6O)CC[C@]5(C)[C@H]4CC[C@]3(C)[C@H]1[C@@H]2C`, the AC50 was 0.661 µM (active).
On the same count and under the same terms, as for `Cn1c(COP(=O)(NCCBr)NCCBr)cnc1[N+](=O)[O-]`, the figure is 20.9 µM (active).
With `CC(=O)Nc1ccc(OC[C@](C)(O)C(=O)Nc2ccc([N+](=O)[O-])c(C(F)(F)F)c2)cc1`, the compound was classed as inactive.
Turning to `CN(C)c1cc2c(cc1Sc1nc3c(N)nccc3n1CCNCC(C)(C)C)OCO2`, the AC50 was 0.59 µM (active).
On the same count and under the same terms, as for `C=C(C)[C@@H]1CCC(C)=C[C@H]1c1c(O)cc(CCCCC)cc1O`, the figure is 26.3 µM (active); as for `Cn1c(CCCCCCC(=O)NO)nc2cc(N(CCCl)CCCl)ccc21`, 9.34 µM (active); as for `COc1ccc(N(C(=O)Oc2c(C)cccc2C)c2ccnc(Nc3ccc(N4CCN(C)CC4)cc3)n2)c(OC)c1`, 10.5 µM (active).
Take `O=C(CBr)N1CC([N+](=O)[O-])([N+](=O)[O-])C1`: the outcome was inactive.
Turning to `COC(=O)[C@@]12OC[C@]34[C@H]([C@@H](O)[C@@H]1O)[C@@]1(C)CC(=O)C(O)=C(C)[C@@H]1C[C@H]3OC(=O)[C@H](OC(=O)/C=C(\C)C(C)C)[C@@H]24`, the AC50 was 0.0295 µM (active).
For the compound `COc1cc(C(=O)N2CC[C@@H](O)[C@@H](N)C2)cc2nc(-c3cc4ccccc4n3CC3CC3)n(C)c12`, the AC50 is 23.5 µM (active).
Turning to `CC(N[C@H]1C[C@@H]1c1ccccc1)c1ccc2c(c1)OCCO2` (some centres undefined), the result was inactive.
For the compound `C[C@H]1[C@H](O)[C@@H](C)/C=C/C=C/CC/C=C/C=C/C=C/C=C/[C@H](O[C@@H]2O[C@H](C)[C@@H](O)[C@H](N)[C@@H]2O)C[C@@H]2O[C@](O)(C[C@@H](O)[C@H](O)CC[C@@H](O)C[C@@H](O)C[C@@H](O)CC(=O)O[C@H]1C)C[C@H](O)[C@H]2C(=O)O`, the outcome was inactive.
As for `CC(C)(C)c1cc(C=C(C#N)C#N)cc(Br)c1O`, the AC50 was 20.9 µM (active).
